S2 tox = reduces viability in counter-screen for ATXN expression inhibitors. S2 cells (HEK-293 line with an ATXN2-luciferase reporter) viability, CellTiter-Fluor protease fluorescence, 24 h. Potency, µM (top dose mostly 56.7 µM), usual class: cytotoxic. 400,000 compounds, 0.49% hits; also: nearly all actives have a fitted effect of over 40% in size
TGFb inhibitor = blocks TGF-b signaling; HepG2 CAGA-GFP TGF-b/SMAD3 reporter, GFP fluorescence, 18 h; TGF-beta stimulated, 500 pg/mL final; Potency, µM (top dose mostly 46.1 µM), without a hit: top-dose activity, negative = inhibition, actives largely listed as inhibitors; 410,000 compounds, 1.2% hits; also: % is scaled to controls: 0 for no effect and ±100 for the full control effect; nearly all actives have a fitted effect of over 65% in size
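GFP signal (ex488/em500-530) from TGF-beta-stimulated HEPG2 CAGA-GFP cells, 500 pg/mL final, 18 h at 37 degrees C in DMEM plus 1% FBS, normalized to unstimulated and DMSO-stimulated controls.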
ATXN2 expr inh = reduces ATXN2 reporter expression in HEK-293 cells. 360,000 compounds, 0.72% hits. Potency, µM (top dose mostly 57 µM), inactives show top-dose activity change, negative = inhibition, most hits filed as inhibitors. HEK-293 ATXN2-luciferase reporter, luminescence, 24 h; also: % is scaled to controls: 0 for no effect and ±100 for the full control effect; nearly all actives have a fitted effect of over 55% in size
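qHTS (up to 57 uM final) was run with 24 h compound exposure of reporter cells at 37 °C. Each well was multiplexed: SteadyGlo luminescence measured ATXN2-luciferase expression after a fluorogenic Gly-Phe-AFC viability readout (25 uM final).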
Nrf2 inh = inhibitors of Nrf2 signaling; A549 ARE-Fluc reporter, luciferase luminescence, 18-24 h; Potency, µM (top dose mostly 46 µM), for inactives: top-dose activity change, negative = inhibition, actives largely listed as inhibitors; 360,000 compounds, 2.1% hits; AID 504444; also: % is scaled to controls: 0 for no effect and ±100 for the full control effect; nearly all actives have a fitted effect of over 60% in size
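A549 ARE_Fluc cells (5000/well, 5% FBS OPTI-MEM) pre-incubated 2 h, then treated with compounds 18-24 h at 37C/5% CO2 in concentration-response. CellTiter-Fluor viability read first; BugLite luciferase luminescence after 15 min at room temperature gives Nrf2 activity.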
A549 tox = counter-screen for Nrf2 inhibitors: cytotoxicity in A549 cells; A549 ARE-Fluc cells, CellTiter-Fluor viability, 18-24 h; Potency, µM (titrated, usually from 46 µM), without a hit: top-dose activity change, negative = cytotoxicity, usual class: inhibitors; AID 504648; 390,000 compounds, 0.16% hits; also: % is scaled to controls: 0 for no effect and ±100 for the full control effect
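Cytotoxicity counterscreen: CellTiter-Fluor fluorescence was measured in A549 ARE_Fluc cells after 18-24 h of compound exposure in a concentration series. The subsequent BugLite luminescent read reports ARE-luciferase activity.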
HepG2 viability = HepG2 cytotoxicity, counter-screen for TGF-b inhibitors; HepG2 CAGA-GFP viability, ATP luminescence, 18 h; Potency, µM (doses to about 46.1 µM), inactives show at the highest dose activity change, negative = cytotoxicity, most hits filed as cytotoxic; 410,000 compounds, 0.76% hits; AID 588856
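HepG2 CAGA-GFP cells (1000/well, DMEM with 1% FBS) received compound, then TGF-beta at 500 pg/mL final, and were incubated 18 hours at 37 degrees C. Viability was read by CellTiter-Glo luminescence. Media-only wells were set as complete cell-killing and DMSO as no toxicity.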
The depositor's hits bear a star; i = inactive; u = inconclusive; x = not tested or not shown. A selection: hits, their analogues and other compounds. The true share with any hit is near 3.8%. Calls follow the shape of the dose curve; as a rule, active = well fitted curve in the direction sought with a large enough effect; inconclusive = small, poorly fitted or top-dose-only effect, or another doubt; inactive = no such curve, though single readings can be large; an effect the other way counts as inactive or inconclusive. Potency is read from the fitted curve at half-maximal effect.

SMILES	S2 tox	TGFb inhibitor	ATXN2 expr inh	Nrf2 inh	A549 tox	HepG2 viability
COc1ccc(/[N+]([O-])=C/c2ccoc2)cc1	i	-7.1%	90.8%	8.9%	5.4%	1.6%
COc1ccc(NC(=S)NC(NC(=O)c2cccc(Cl)c2)C(Cl)(Cl)Cl)c([N+](=O)[O-])c1 (stereo not drawn)	u	22.4µM*	u	25.9µM*	u	-56.1%
O=C1Nc2cc(C(=O)N3CCN(c4ccccn4)CC3)ccc2S/C1=C\c1ccccc1	i	-23.5%	0.0%	23.1µM*	-1.6%	-1.5%
CCc1ccc(C(=O)CC2(O)C(=O)N(CCc3ccccc3)c3ccc(Cl)cc32)cc1 (stereo not drawn)	u	12.6µM*	u	u	-20.3%	20µM*
N#Cc1ccccc1Cn1cc(/C=C/[N+](=O)[O-])c2ccccc21	x	4.47µM*	u	u	23.1µM*	7.08µM*
CCc1ccc(/C=C/c2c[nH]c3ccccc23)[n+](CC)c1	u	u	-35.2%	6.51µM*	u	-4.2%
O=C1C(=C(c2ccccc2)N2CCOCC2)Cc2ccccc21	u	3.16µM*	x	x	x	8.91µM*
COc1ccccc1Cc1c(-c2ccc(Cl)cc2)nc2c(C)cc(Br)cn12	u	14.1µM*	u	x	x	12.6µM*
O=C(c1ccc(N2CCN(C(=O)c3cccc(F)c3)CC2)cc1)c1cccc(F)c1	i	u	u	u	u	-24.7%
CC(C)c1cc(CN2C(C)COCC2C)cc(C(C)C)c1O (stereo not drawn)	i	-18.5%	-6.9%	3.3%	3.7%	-16.3%
COc1cccc(-c2ncn(CCc3ccccc3OC)c2C(C)C)c1	11.2µM*	x	u	x	x	x
Cc1ccc(-c2nn(-c3ccc(F)cc3F)c3c2cnc2c(F)cccc23)cc1	i	-7.1%	10.0%	x	0.8%	-12.7%
CC(=O)Nc1ccc(S(=O)(=O)N2CCC(n3c(C(F)(F)F)nc4cccnc43)CC2)cc1	i	18.8%	-4.0%	19.1%	10.2%	-0.8%
C=CS(=O)(=O)N(Cc1ccccc1)[C@H](CO)CC(C)C	u	-4.0%	-22.2%	8.2%	-2.8%	-33.8%
CCC(=O)Nc1c(S(=O)(=O)c2ccc(C)cc2)c2nc3ccccc3nc2n1C(C)c1ccccc1 (stereo not drawn)	i	u	-15.8%	u	u	23.9%
CN(C)C(=O)CSc1ccc(S(=O)(=O)N2CCCC2)cn1	i	5.1%	2.9%	1.4%	0.8%	63.6%
Cc1ccc(Cn2c(C)c(C(=O)NCc3cccs3)sc2=O)cc1	i	3.3%	-1.8%	x	x	-1.7%
COc1cc(OC)cc(C(=O)NCc2ccc3c(c2)CCN3C(=O)c2ccccc2)c1	x	10µM*	x	x	-13.6%	-16.0%
CC(C)c1ccc(NC(=O)c2ccc(=O)n(Cc3ccccc3)c2)cc1	u	u	u	x	-0.3%	-17.2%
Cc1cnc(C(=O)Nc2cccc3cccnc23)cn1	u	2.82µM*	u	u	-7.5%	-89.2%
Cc1cc(C)c2nc(C)cc(N/N=C/c3ccc(O)cc3)c2c1	u	20µM*	u	-20.6%	u	17.8µM*
Cc1cccc(N2CCN(C(=O)CNC(=O)Cc3ccccc3)CC2)c1C	i	-18.9%	u	u	-18.5%	-11.7%
Oc1ccccc1-c1nc(NCc2ccccc2)c2ccccc2n1	i	-9.0%	-33.1%	u	9.3%	-6.1%
CC1=Nc2ccccc2/C1=C(/C)c1c(C)[nH]c2ccccc12	x	5.0%	x	x	x	1.4%
Oc1ccc(Cl)cc1C1=NNC(c2cccs2)C1 (stereo not drawn)	i	-14.6%	10.4%	7.3%	-1.7%	-17.8%
SMILES	S2 tox	TGFb inhibitor	ATXN2 expr inh	Nrf2 inh	A549 tox	HepG2 viability
CN(C)CCNc1ncnc2c1sc1nc(N3CCOCC3)c3c(c12)CC(C)(C)SC3	u	-2.3%	20µM*	-1.9%	u	-95.7%
N=c1c2c(ccn1-c1ccccc1)Oc1ccc3ccccc3c1C2c1ccccc1 (stereo not drawn)	x	x	x	16.4µM*	u	x
c1csc(Cc2nc(-c3ccc(-n4cccc4)cc3)no2)c1	i	-17.4%	9.4%	1.6%	2.4%	-37.5%
CCCCn1c(=O)n(-c2cc(OC)ccc2OC)c(=O)c2c3c(sc21)CN(C(C)=O)CC3	i	-13.2%	1.1%	8.1%	1.0%	-34.0%
CC(C)(CC(=O)NCc1ccc(Cl)cc1Cl)CC1=NS(=O)(=O)c2ccccc2N1	i	u	25.1µM*	x	-6.7%	-51.0%
O=C(Nc1ccc(C(=O)N2CCOCC2)cc1)C1CC1	i	8.4%	-1.4%	4.6%	3.8%	4.1%

Source: PubChem BioAssay
